# In PubChem BioAssay (EPA / NIEHS):
# Several values for one entry are separate records, joined by “and”; a condition that tells them apart may be missing. Identical values can stand only once. Where a structure was tested more than once in an assay, its records may differ in their call. Activity calls are given as the source filed them. How the source made its calls: active means hit-call score of the fitted dose curve at least 0.9, where 1 is the maximum; inactive means score below 0.9.
# Target: Bile acid receptor (Homo sapiens) (UniProt Q96RI1)
# Sequence (Q96RI1 whole entry, looked up): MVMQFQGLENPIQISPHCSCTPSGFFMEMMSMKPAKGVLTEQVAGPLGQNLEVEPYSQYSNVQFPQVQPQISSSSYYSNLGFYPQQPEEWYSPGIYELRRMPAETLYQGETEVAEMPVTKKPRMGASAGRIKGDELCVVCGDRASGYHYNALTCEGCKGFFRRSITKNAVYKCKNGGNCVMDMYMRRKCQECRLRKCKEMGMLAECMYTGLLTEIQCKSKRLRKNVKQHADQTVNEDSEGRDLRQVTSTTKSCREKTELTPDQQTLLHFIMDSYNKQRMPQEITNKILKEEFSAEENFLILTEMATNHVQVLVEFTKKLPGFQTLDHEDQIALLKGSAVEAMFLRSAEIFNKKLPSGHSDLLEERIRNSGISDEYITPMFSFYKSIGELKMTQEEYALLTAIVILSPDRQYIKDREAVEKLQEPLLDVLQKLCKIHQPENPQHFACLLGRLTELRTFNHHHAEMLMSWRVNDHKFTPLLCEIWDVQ
# Experiment: ATG_IR1_CIS: Attagene CIS-FACTORIAL HepG2 Assay for human Nuclear Receptor Subfamily 1 Group H Member 4 (NR1H4), IR1 submotif (AID 2282946)
# Conditions: IR1 reporter transcription, actives raise or lower the signal
# Procedure: ATG_CIS is a cell-based, multiplexed-readout assay that uses HepG2, a human liver cell line, with measurements taken at 24 hours after chemical dosing in a 24-well plate.ATG_IR1_CIS is one of 52 assay component(s) measured or calculated from the ATG_CIS assay. It is designed to make measurements of mRNA induction, a form of inducible reporter, as detected with fluorescence intensity signals by Reverse transcription polymerase chain reaction (RT-PCR) and Capillary electrophoresis technology.Data from the assay component ATG_IR1_CIS was analyzed into 1 assay endpoint. This assay endpoint, ATG_IR1_CIS, was analyzed with bidirectional fitting relative to DMSO as the negative control and baseline of activity. Using a type of inducible reporter, measures of mRNA for gain or loss-of-signal activity can be used to understand the reporter gene at the transcription factor-level as they relate to the gene NR1H4. Furthermore, this assay endpoint can be referred to as a primary readout, because this assay has produced multiple assay endpoints where this one serves a reporter gene function. To generalize the intended target to other relatable targets, this assay endpoint is annotated to the nuclear receptor intended target family, where the subfamily is non-steroidal.
# Human liver HepG2 cells are transiently transfected with multiple reporter transcription units (MRTUs) in 6-well plates using FuGene 6 reagent (Roche; 3 ml FuGene/1 mg DNA). The MRTU constructs are regulated by a cis-regulating element (promoter). […] A major difference between the CIS and TRANS system is that in CIS activities of endogenous TFs are measured, whereas the TRANS assay evaluates changes in activities of exogenous, chimeric NR-Gal4 proteins. […] At the end of 24 hour incubation, total RNA was isolated using TriZol reagent (Invitrogen). The isolated RNA is then reverse-transcribed using oligo(dT) primer and Mo-MLV reverse transcriptase (Invitrogen) with DNAse I (Ambion) treatment for 30 min. The one-tenth of the produced cDNA was amplified by PCR using Taq DNA polymerase (Invitrogen) and two reporter sequence-specific primers. The PCR products were fluorescently labeled by primer extension with 6-arboxyfluorescein (6-FAM) 5'-labeled reporter sequence-specific primer (2 min at 95 C, 20 s at 68 C and 10 min at 72 C) and these products were digested with 5U of HpaI (New England Biolabs) for 2h at 37 C. The fragments were purified using Qiaquick PCR columns (Qiagen), analyzed on an ABI 3130xL genetic analyzer (Applied Biosystems) with peak positions identified by using a set of X-rhodamine (ROX)-labeled MapMarker1000 molecular weight standards (BioVentures). The raw capillary electrophoresis data was processed using Attagraph software (Attagene).
Structure (SMILES),outcome,AC50
CC(C)(C)c1ccc(CCC=O)cc1,inactive,
CC(C)(c1ccc(Oc2ccc(N)cc2)cc1)c1ccc(Oc2ccc(N)cc2)cc1,inactive,
O=C(CC(=O)C(F)(F)C(F)(F)C(F)(F)F)c1cccs1,inactive,
O=C(O)c1cccc(C(=O)O)n1,inactive,
CC(C)CCOCCC(C)C,inactive,
FC(F)(F)N1C(F)(F)C(F)(F)OC(F)(F)C1(F)F,inactive,
O=C(Nc1cccc([N+](=O)[O-])c1)c1cc2ccccc2cc1O,inactive,
CCO[Si](CCC1CCC2OC2C1)(OCC)OCC (stereo not given),inactive,
OCC(F)(F)C(F)(F)C(F)(F)C(F)(F)C(F)(F)C(F)(F)C(F)(F)C(F)(F)C(F)(F)C(F)(F)C(F)(F)F,inactive,
COc1ccccc1NC(=O)c1cc2ccccc2cc1O,,68.8 µM (active)
O=C(F)C(F)(F)C(F)(F)C(F)(F)C(F)F,inactive,
C[N+](C)(CCCNS(=O)(=O)CCC(F)(F)C(F)(F)C(F)(F)C(F)(F)C(F)(F)C(F)(F)F)CC(=O)[O-],inactive,
CCOC(OCC)C(=O)c1ccccc1,inactive,
CCCCCCCC(OC)OC,inactive,
C=CC(=O)OCC(CO)(COCC(COC(=O)C=C)(COC(=O)C=C)COC(=O)C=C)COC(=O)C=C,inactive,
O=S(=O)(c1ccc(OCc2ccccc2)cc1)c1ccccc1O,,56 µM (active)
COC(=O)CC(C(C)=O)C(=O)OC (stereo not given),inactive,
C/C=C/C(=O)C1=C(C)CCCC1(C)C,,43.9 µM (active)
CCOC=C(C(=O)OCC)C(=O)OCC,inactive,

Structure (SMILES),outcome,AC50
O=P(O)(O)CCC(F)(F)C(F)(F)C(F)(F)C(F)(F)C(F)(F)C(F)(F)F,inactive,
CC(C)(C)c1ccc(O)c(O)c1,inactive,45 µM (active) and 59 µM (active) and 37.3 µM (active)
COc1ccc(C#N)cc1,inactive,
CCCCCCCCCCCCCCCCCC[N+](C)(C)Cc1ccccc1,inactive,
COCC1CCC(CO)CC1 (stereo not given),inactive,
Cc1cc(C(C)(C)C)c(O)c(C(C)(C)C)c1,inactive,60 µM (active)
CCCCCCc1ccc(N)cc1,inactive,
CCC1CO1 (stereo not given),inactive,
O=C(NO)c1ccccc1,inactive,10.8 µM (active) and 19.5 µM (active)
COCN(COC)c1nc(N(COC)COC)nc(N(COC)COC)n1,inactive,
CCO[Si](C)(C)OCC,inactive,
CC1COCc2cc3c(cc21)C(C)(C)C(C)C3(C)C (stereo not given),inactive,
CCC(C)c1nccnc1OC (stereo not given),inactive,
C=Cc1ccc(O)c(OC)c1,inactive,
CCCCCCCCCCCCOC(=O)c1cc(O)c(O)c(O)c1,inactive,
OCC1CCC(CO)CC1 (stereo not given),inactive,
CC(C)[C@@H]1CC[C@@H](C)C[C@H]1O,inactive,
CCc1ccccc1O,inactive,
